Experiment [1] can be described thus: rapamycin-like changes in RPL19A-GFP expression – cell-based, S. cerevisiae, multiplex flow cytometry, primary screen (AID 1862; in the data active = percent of DMSO control GFP below about 86%;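 also: lower values mimic rapamycin by blocking the RPL19A rise seen in DMSO cells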). The conditions noted are these: S. cerevisiae RPL19A-GFP strain, flow cytometry fluorescence, 3 h; at 10 µM; stronger effect = lower value.
Experiment [2] can be described thus: TOR pathway GLN3 branch reporter MEP2-GFP changes – S. cerevisiae, multiplex flow cytometry, primary screen (AID 1867;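 active = GFP response, as percent of the DMSO control, above the screen-wide mean plus 3 SD, about 139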;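 also: median GFP channel fluorescence of barcode-gated MEP2-GFP cells measured by flow cytometry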). The conditions noted are these: S. cerevisiae MEP2-GFP strain, 3 h, at 10 µM, stronger effect = higher value, 100% means same as DMSO wells. For orientation: A flow cytometer gives signals particle by particle.
A short description of experiment [3]: TOR pathway RTG branch CIT2 reporter changes – S. cerevisiae, GFP fusion, multiplex flow cytometry, primary screen (AID 1870;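 active = percent response above a set limit, the screen-wide mean plus 3 SD, cut at about 130% in these data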;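 also: barcoded CIT2-GFP strain pooled with four other GFP strains with rapamycin as positive control; median GFP fluorescence per well over plate mean of DMSO wells so 100% = DMSO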). The conditions noted are these: S. cerevisiae CIT2-GFP expression, 3 h, at 10 µM, stronger effect = higher value.
Experiment [4] is described as follows: TOR pathway LAP4-GFP level changes – S. cerevisiae, multiplex flow cytometry, primary screen (AID 1873;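 active = GFP signal, as percent of the solvent control, above the screen mean plus 3 SD, about 149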). The settings on record: S. cerevisiae LAP4-GFP expression, 3 h, at 10 µM, stronger effect = higher value.
The nature of experiment [5]: yeast AGP1-GFP level changes, GLN3 branch – cell-based, multiplex flow cytometry, S. cerevisiae, primary screen (AID 1887;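 active = GFP signal above the screen-wide mean plus 3 SD, that is over about 124.5% of the solvent control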;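 also: AGP1-GFP fusion strain of S. cerevisiae within a five-strain barcoded multiplex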). The settings on record: 3 h, at 10 µM, stronger effect = higher value.
Experiment [6] can be described thus: reduced mouse 2C T cell binding to pMHC/ICAM-1 vesicles – MLPCN validation set, flow cytometry, LFA-1/ICAM-1 modulator project, pilot screen (AID 2523).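 As to vesicle binding response: mean PE anti-B7-1 fluorescence of CD8+ cells relative to row control; 100% = QL9-loaded vesicles with DMSO vehicle in the same plate row.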 The settings on record: 2C mouse CD8+ T cells, at 7 µM, stronger effect = lower value; double positive events: measured here: CD8+/vesicle+ event percentage.
Experiment [7] addresses Integrin beta-1 (Homo sapiens) + Integrin alpha-4 (Homo sapiens) (UniProt P13612+P05556). The experiment is described as follows: alpha4beta1 integrin LIBS antibody binding reduction – U937 cells, HUTS-21 mAb, flow cytometry, validation set, VLA-4 allosteric modulator project, pilot screen (AID 2674;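 active = inhibition above 50%, about 3 SD of the validation set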;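 also: antibody binding induced by the VLA-4 ligand LDV present at three times its Kd; 0% = LDV ligand with antibody and no compound and 100% = antibody without LDV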). The settings on record: HUTS-21 LIBS mAb binding, at 6.7 µM, stronger effect = higher value, binding induced by LDV ligand.

A short description of experiment [8]: calorie-restriction mimetic ROS inhibitors, yeast – validation compound set, pilot screen (AID 2706;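 active = superoxide response below 65% of plate, a cut near 3 SD across the whole screen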;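 also: yeast exposed to compound for one week at 30 degrees C before staining; 100% = mean of all compound wells on the same plate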). The conditions noted are these: S. cerevisiae aging, superoxide DHE fluorescence; at 10 µM, stronger effect = lower value.
In experiment [9] the target is Beta-adrenergic receptor kinase 1 (Homo sapiens) (UniProt P25098). The experiment is described as follows: GRK2 binders displacing RNA aptamer, biochemical, validation, human GRK2, bead flow cytometry (AID 488806;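 active = aptamer binding inhibition above 30%, about 3 SD of noise from non-fluorescent compounds; inactive = inhibition at or below 30%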). The conditions noted are these: bead-bound GRK2, FAM-aptamer displacement, at 10 µM, stronger effect = higher value.
Experiment [10] concerns the target Beta-2 adrenergic receptor (Homo sapiens) (UniProt P07550). The experiment is described as follows: agonist-induced loss of surface beta2AR – cell-based, FAP fluorogen, flow cytometry, validation set, pilot screen (AID 504459;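 active = percent response above 42, roughly 3 SD of non-fluorescent test compounds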;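 also: agonist-driven loss of surface beta2AR via internalization measured by FAP dye flow cytometry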). The conditions noted are these: Am2.2-beta2AR cells, at 10 µM, stronger effect = higher value.
Experiment [11] is described as follows: cytosolic pH regulators acting via V-ATPase – S. cerevisiae, pHLuorin, HTS validation (AID 504600; in the data active = response above about 15%;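 also: plate controls were DMSO for no effect and reference compound for full effect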). The settings on record: V-ATPase proton transport, at 10 µM, stronger effect = higher value.
The subject of experiment [12] is anti-desmoglein-3 scFv antibody binding to human DSG3. Description: blockers of pathogenic pemphigus antibody–desmoglein-3 binding – biochemical, validation compound set, bead-based, flow cytometry, pilot screen (AID 588368;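 active = binding below the plate cutoff, the plate median minus 3 SD, with a reading above zero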;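 also: signal is the median channel fluorescence of bead-bound GFP antibody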). The settings on record: Protein G beads, DSG3-Fc, scFv-GFP binding, at 10 µM, stronger effect = lower value.
Experiment [13] is described as follows: Nile Red efflux blockade in pump-expressing yeast – validation compound set, multiplex, phenotypic, pilot screen (AID 588506;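 active = efflux inhibition above 0.42, the validation set average plus 4 SD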;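 also: Nile Red retained in cells so higher fluorescence means more efflux inhibition; 0 = negative control wells and 1 = enniatin B 25 µM full block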). The conditions noted are these: S. cerevisiae pump-expressing triplex, Nile Red efflux flow cytometry; at 10 µM; stronger effect = higher value; the pumps come from Candida albicans.
In experiment [14] the target is ATP-binding cassette sub-family B member 6 (Homo sapiens) (UniProt Q9NP58). The experiment is described as follows: blockers of ABCB6-driven porphyrin uptake – K562-ABCB6 cells, flow cytometry, validation set, pilot screen (AID 588550;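 active = inhibition above the screen-wide mean plus 3 SD, about 51%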;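 also: 0% = DMSO wells and 100% = benzethonium chloride 70 µM positive control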). The conditions noted are these: K562-ABCB6 porphyrin accumulation, 1 h, at 10 µM, stronger effect = higher value.
Experiment [15] can be described thus: AML differentiation inducers, ER-HoxA9 marrow cells – cell-based, GFP/MAC1 double positive, flow cytometry, validation set, primary screen (AID 588685;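 active = differentiation response of at least 50%, scaled between solvent and reference control, from cells with both markers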;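 also: compound exposure lasts four days before antibody staining and flow analysis; 0% = DMSO wells and 100% = 5 µM fulvestrant positive control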). The conditions noted are these: stronger effect = higher value, normalized: vehicle 0, fulvestrant 100.
The target of experiment [16] is AP-2 complex subunit beta (Homo sapiens) (UniProt P63010). Description: beta-arrestin/AP2 interaction blockers – biochemical, validation set, GST-AP2 beads, flow cytometry, pilot screen (AID 504541;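 active = inhibition above 54%, about 3 SD of non-fluorescent compounds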;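 also: AP2 carries R879A mutation and is captured from E. coli lysate; bead-bound FITC arrestin peptide fluorescence measuring arrestin peptide binding to AP2; 0% = DMSO wells and 100% = excess unlabeled arrestin peptide control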). The settings on record: FITC arrestin peptide, at 10 µM, stronger effect = higher value, AP2 beta2 appendage fragment, R879A mutant.

In general, inhibition refers to the drop in the measured response relative to a control, in per cent.

Inconclusive results are not listed. The source made the active and inactive calls.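 The calls were made as follows, unless noted: active = response below a set limit, under 55% cells CD8-positive and vesicle-bound, and CD8 cells' 90th-percentile brightness under 279; inactive = the rest.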

Sequence of Beta-2 adrenergic receptor (Homo sapiens) (P07550 whole entry, looked up): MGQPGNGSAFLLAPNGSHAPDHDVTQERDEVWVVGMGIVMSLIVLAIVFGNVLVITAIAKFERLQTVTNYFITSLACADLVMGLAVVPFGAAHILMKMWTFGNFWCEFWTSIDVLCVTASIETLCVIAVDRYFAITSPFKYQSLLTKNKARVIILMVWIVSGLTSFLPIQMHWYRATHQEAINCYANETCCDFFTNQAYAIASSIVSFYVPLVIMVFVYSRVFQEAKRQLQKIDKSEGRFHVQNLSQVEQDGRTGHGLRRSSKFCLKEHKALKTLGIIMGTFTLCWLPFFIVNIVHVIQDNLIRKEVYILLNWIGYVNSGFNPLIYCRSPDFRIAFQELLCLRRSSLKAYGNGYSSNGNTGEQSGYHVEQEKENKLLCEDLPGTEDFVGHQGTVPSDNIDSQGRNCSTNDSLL
Sequence of ATP-binding cassette sub-family B member 6 (Homo sapiens) (Q9NP58 whole entry, looked up): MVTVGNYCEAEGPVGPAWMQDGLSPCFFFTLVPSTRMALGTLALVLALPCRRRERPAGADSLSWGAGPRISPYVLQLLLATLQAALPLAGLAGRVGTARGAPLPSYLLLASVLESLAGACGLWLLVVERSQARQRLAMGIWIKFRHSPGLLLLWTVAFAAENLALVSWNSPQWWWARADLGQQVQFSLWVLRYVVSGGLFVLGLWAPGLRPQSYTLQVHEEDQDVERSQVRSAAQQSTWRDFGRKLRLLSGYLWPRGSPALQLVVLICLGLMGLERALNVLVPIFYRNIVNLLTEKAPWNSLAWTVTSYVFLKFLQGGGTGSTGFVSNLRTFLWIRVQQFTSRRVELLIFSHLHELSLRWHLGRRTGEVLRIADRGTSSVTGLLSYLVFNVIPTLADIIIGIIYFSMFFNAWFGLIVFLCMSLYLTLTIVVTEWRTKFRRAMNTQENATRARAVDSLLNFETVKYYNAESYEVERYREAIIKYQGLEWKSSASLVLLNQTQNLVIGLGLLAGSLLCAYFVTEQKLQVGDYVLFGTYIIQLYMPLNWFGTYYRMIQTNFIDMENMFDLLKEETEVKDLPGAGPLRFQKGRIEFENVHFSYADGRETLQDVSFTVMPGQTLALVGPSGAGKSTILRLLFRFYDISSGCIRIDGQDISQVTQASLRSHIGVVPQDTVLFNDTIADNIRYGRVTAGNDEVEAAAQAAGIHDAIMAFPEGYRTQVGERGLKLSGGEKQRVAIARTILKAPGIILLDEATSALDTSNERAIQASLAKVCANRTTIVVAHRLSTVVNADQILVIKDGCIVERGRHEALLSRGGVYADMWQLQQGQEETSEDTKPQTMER
Sequence of Beta-adrenergic receptor kinase 1 (Homo sapiens) (P25098 whole entry, looked up): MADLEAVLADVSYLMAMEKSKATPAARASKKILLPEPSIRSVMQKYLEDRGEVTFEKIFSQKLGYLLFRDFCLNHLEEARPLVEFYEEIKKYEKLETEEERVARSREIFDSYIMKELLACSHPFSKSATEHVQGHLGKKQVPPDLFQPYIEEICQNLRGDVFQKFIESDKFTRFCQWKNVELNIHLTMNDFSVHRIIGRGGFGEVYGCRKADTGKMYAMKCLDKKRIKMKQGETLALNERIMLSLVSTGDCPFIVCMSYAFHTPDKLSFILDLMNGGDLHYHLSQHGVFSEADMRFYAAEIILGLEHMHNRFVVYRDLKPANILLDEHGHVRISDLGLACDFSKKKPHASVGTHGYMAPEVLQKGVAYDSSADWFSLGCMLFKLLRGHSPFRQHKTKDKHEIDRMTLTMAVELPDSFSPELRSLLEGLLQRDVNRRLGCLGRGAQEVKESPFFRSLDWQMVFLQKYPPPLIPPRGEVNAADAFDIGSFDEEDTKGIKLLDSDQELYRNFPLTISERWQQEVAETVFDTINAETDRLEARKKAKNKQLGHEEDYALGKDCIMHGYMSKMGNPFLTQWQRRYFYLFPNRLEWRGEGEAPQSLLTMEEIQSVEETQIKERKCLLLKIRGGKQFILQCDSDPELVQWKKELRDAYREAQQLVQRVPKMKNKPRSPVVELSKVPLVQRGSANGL
Sequence of AP-2 complex subunit beta (Homo sapiens) (P63010 whole entry, looked up, the tested form may be a part, one chain of several): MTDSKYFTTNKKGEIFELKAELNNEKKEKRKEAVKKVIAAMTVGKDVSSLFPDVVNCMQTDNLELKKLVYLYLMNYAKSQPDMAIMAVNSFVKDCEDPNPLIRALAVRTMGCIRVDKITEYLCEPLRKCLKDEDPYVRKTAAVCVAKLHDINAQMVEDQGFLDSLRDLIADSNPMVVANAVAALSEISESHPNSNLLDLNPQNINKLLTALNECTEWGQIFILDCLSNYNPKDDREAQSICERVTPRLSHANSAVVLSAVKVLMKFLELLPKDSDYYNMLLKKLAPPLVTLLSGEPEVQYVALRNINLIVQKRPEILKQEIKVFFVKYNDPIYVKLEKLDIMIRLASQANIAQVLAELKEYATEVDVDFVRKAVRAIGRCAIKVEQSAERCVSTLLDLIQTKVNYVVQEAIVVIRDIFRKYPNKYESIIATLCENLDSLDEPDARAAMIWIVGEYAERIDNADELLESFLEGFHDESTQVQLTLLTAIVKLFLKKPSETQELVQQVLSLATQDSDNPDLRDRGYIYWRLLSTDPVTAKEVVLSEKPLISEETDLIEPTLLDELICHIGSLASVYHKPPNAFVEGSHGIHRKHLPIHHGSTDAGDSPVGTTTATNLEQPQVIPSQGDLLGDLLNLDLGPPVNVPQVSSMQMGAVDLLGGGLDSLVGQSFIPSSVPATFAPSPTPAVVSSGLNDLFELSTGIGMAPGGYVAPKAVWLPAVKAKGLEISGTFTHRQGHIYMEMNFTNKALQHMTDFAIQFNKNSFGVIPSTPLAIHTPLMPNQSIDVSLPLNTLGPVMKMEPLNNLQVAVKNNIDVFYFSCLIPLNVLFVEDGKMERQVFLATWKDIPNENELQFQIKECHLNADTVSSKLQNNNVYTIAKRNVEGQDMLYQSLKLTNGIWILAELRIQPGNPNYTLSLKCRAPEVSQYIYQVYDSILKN
Sequence of Integrin beta-1 (Homo sapiens) + Integrin alpha-4 (Homo sapiens) (P05556 whole entry, looked up): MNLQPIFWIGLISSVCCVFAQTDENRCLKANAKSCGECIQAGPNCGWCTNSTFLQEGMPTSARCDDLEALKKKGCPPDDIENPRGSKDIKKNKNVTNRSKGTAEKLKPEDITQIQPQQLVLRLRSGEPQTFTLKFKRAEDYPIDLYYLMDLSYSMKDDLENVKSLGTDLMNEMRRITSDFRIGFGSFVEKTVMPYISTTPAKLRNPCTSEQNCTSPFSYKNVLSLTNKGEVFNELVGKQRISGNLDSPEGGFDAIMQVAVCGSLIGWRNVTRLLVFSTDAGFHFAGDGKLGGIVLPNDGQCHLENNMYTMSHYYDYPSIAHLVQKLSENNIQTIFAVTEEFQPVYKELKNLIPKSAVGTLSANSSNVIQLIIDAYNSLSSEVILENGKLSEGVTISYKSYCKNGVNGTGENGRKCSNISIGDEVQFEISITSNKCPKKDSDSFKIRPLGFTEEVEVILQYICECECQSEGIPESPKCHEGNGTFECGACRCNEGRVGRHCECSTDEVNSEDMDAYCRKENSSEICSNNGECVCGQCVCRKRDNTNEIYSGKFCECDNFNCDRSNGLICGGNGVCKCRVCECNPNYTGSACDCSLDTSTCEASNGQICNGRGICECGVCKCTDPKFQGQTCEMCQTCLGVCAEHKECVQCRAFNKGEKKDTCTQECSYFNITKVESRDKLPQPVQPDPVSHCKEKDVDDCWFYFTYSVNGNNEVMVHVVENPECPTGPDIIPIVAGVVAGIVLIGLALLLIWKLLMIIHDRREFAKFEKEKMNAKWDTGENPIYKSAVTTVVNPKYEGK
Sequence of Integrin beta-1 (Homo sapiens) + Integrin alpha-4 (Homo sapiens) (P13612 whole entry, looked up): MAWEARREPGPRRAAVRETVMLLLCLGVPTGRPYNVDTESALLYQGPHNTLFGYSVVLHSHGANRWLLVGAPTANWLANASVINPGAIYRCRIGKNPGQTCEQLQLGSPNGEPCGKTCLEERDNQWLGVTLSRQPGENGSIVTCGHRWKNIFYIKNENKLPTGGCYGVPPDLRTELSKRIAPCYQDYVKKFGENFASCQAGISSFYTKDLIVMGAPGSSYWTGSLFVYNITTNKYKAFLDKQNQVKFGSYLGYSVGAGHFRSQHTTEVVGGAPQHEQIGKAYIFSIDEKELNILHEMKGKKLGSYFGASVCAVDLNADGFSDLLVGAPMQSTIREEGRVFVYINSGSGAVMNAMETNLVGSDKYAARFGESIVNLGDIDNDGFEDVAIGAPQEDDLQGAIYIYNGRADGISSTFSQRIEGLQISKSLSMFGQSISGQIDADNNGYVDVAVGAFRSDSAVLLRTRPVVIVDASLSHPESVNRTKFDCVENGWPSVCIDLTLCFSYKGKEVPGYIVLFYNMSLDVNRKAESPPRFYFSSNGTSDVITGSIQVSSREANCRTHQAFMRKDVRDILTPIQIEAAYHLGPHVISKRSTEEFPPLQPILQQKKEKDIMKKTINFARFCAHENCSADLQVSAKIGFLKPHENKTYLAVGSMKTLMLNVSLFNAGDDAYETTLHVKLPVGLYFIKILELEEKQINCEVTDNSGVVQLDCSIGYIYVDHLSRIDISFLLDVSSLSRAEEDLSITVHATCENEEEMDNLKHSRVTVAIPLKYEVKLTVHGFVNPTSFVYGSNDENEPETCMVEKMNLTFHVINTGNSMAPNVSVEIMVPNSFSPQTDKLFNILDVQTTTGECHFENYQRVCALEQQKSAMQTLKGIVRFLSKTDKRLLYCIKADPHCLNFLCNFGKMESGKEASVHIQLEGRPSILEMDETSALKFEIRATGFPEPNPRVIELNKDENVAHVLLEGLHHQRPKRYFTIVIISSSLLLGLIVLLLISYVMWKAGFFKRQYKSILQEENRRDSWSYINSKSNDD

In the case of `Cn1cc(CN2CCCC(CO)(Cc3cccc(Cl)c3)C2)cn1` (stereo not given), the percent of DMSO control GFP in experiment [1] was 98% (inactive). For the same compound, the GFP response vs DMSO is 102% (inactive) in experiment [2] and 97.2% (inactive) in experiment [4]. In addition, the percent response of DMSO control in experiment [3] is 98.2% (inactive). Besides, the GFP response, % of DMSO in experiment [5] is 99.5% (inactive). This compound also gave a double positive events in experiment [6] of 59.5%. Moreover, the vesicle binding response in [6] is 57.6% (inactive). The figures for the inhibition in [7] and in experiment [14] were 9.71% (inactive) and 2% (inactive), respectively. Besides, the superoxide response (% of plate) in [8] was 92.7% (inactive). The aptamer binding inhibition in experiment [9] is 0% (inactive). Besides, the response is 30.5% (inactive) in experiment [10] and -0.03% (inactive) in [11]. Also, the binding (% of control) in experiment [12] was 102% (inactive). The efflux inhibition (fraction of control) in experiment [13] is -0.66 (inactive). In experiment [15], the differentiation response was -1.88% (inactive).
As to `Nc1nc2c(ncn2COC(CO)CO)c(=O)[nH]1`, the percent of DMSO control GFP in experiment [1] is 97.3% (inactive). Also, the GFP response vs DMSO was 106% (inactive) in experiment [2] and 125% (inactive) in [4]. Moreover, in experiment [3], the percent response of DMSO control was 96.4% (inactive). The GFP response, % of DMSO in experiment [5] is 119% (inactive). The compound also yielded a double positive events in experiment [6] of 60.3%. Also, the vesicle binding response in [6] was 212% (inactive). The values for the inhibition in experiment [7], in [16] and in experiment [14] were -11.3% (inactive), -16.5% (inactive) and 5% (inactive), respectively. In experiment [8], the superoxide response (% of plate) was 106% (inactive). Further, in experiment [9], the aptamer binding inhibition was -6% (inactive). In addition, the response in experiment [10] is -20.9% (inactive); in experiment [11] it was -2.35% (inactive). Besides, in [12], the binding (% of control) is 98% (inactive). For the same compound, in experiment [15], the differentiation response was -10.9% (inactive).
Turning to `NCCCC(=O)O`, in experiment [1], the percent of DMSO control GFP was 97.8% (inactive). In addition, the GFP response vs DMSO is 99.9% (inactive) in experiment [2] and 103% (inactive) in experiment [4]. Moreover, the percent response of DMSO control in experiment [3] was 95.9% (inactive). Moreover, the GFP response, % of DMSO in experiment [5] is 96.7% (inactive). The same compound returned a double positive events in experiment [6] of 57.8%. Besides, the vesicle binding response in experiment [6] was 192% (inactive). Moreover, the inhibition in experiment [7] is 10.9% (inactive); in [16], 2.65% (inactive); in experiment [14], -31% (inactive). For the same compound, the superoxide response (% of plate) in experiment [8] was 103% (inactive). Besides, in experiment [9], the aptamer binding inhibition was 0% (inactive). In addition, the response in experiment [11] is -1.76% (inactive). Further, the binding (% of control) in experiment [12] was 99.8% (inactive). Also, in experiment [13], the efflux inhibition (fraction of control) is 0.94 (active). The differentiation response in experiment [15] is -13.1% (inactive).
For `Nc1ccc(N)c(C(=O)O)c1`, in experiment [1], the percent of DMSO control GFP is 100% (inactive). The GFP response vs DMSO in experiment [2] was 99.9% (inactive); in experiment [4], 85.3% (inactive). Further, the percent response of DMSO control in [3] is 110% (inactive). Also, the GFP response, % of DMSO in experiment [5] was 90.3% (inactive). In addition, in experiment [6], the double positive events turned out to be 50%. Further, in [6], the vesicle binding response was 122% (inactive). The values for the inhibition in [7], in experiment [16] and in [14] were -3.04% (inactive), 92.2% (active) and 8% (inactive), respectively. In [8], the superoxide response (% of plate) is 79% (inactive). In experiment [9], the aptamer binding inhibition is 92% (active). Besides, the response in experiment [11] was -0.99% (inactive). Further, the binding (% of control) in experiment [12] was 2.29% (active). Moreover, the efflux inhibition (fraction of control) in [13] was -0.24 (inactive). Moreover, the differentiation response in experiment [15] is -5.05% (inactive).
`CN1CCC(=C2c3ccccc3CC(=O)c3sccc32)CC1`: in experiment [1], the percent of DMSO control GFP was 101% (inactive). In addition, the values for the GFP response vs DMSO in experiment [2] and in experiment [4] were 101% (inactive) and 94.8% (inactive), respectively. For the same compound, in experiment [3], the percent response of DMSO control is 108% (inactive). Further, the GFP response, % of DMSO in [5] is 101% (inactive). Also, the double positive events in experiment [6] worked out at 62.4%. The vesicle binding response in experiment [6] was 136% (inactive). Besides, the inhibition in experiment [7] was -3.77% (inactive); in experiment [16], -10.2% (inactive); in experiment [14], 4% (inactive). In experiment [8], the superoxide response (% of plate) was 96.5% (inactive). Moreover, the aptamer binding inhibition in experiment [9] is -2% (inactive). In addition, the response in experiment [10] is 11.7% (inactive); in experiment [11], 1.45% (inactive). The binding (% of control) in experiment [12] is 105% (inactive). In [15], the differentiation response is -14.8% (inactive).

(Values after PubChem BioAssay.)
